“And” between values parts separate entries of the source, which are not always exact repeats. Equal values may be shown once. The source made the active and inactive calls. Unless noted, no rule for the calls is given here.
What was measured:
[1] = Cy5 fluorescence interference with SSB-bound oligo, artefact control for HCV NS3 helicase inhibitor project, biochemical, NIH Clinical Collection, E. coli SSB (AID 743268)
[2] = tested on: Hepatitis C virus NS3 helicase; experiment: HCV NS3 helicase inhibitors, primary screen, biochemical, fluorescence polarization, NIH Clinical Collection (AID 743270); conditions: NS3 helicase binding to Cy5-dT15 DNA, stronger effect = higher value, concentration not given here
[3] = target: Single-stranded DNA-binding protein (Escherichia coli (strain K12)) (UniProt P0AGE0); experiment: E. coli SSB displacement from DNA, counter-screen for HCV NS3 helicase inhibitor project, biochemical, fluorescence polarization, NIH Clinical Collection (AID 743271; in the data active = inhibition above about 28%); conditions: stronger effect = higher value, concentration not given here
[4] = fluorescence interference in NS3h assay format, artefact control for HCV NS3 helicase inhibitor project, biochemical, NIH Clinical Collection (AID 743272); conditions: fluorescence interference counterscreen, stronger effect = lower value;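 also: HCV NS3 helicase with a Cy5 labelled single stranded DNA probe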
[5] = tested on: Neuropilin-2 / VEGF-C interaction (human); experiment: inhibitors of NRP2–VEGF-C binding, biochemical, microplate binding format, z-score (AID 743281); conditions: microplate NRP2/VEGF-C binding assay; stronger effect = lower value
[6] = stimulators of nuclear beta-catenin in C2C12, primary screen, imaging, WNT3A-conditioned medium, mouse C2C12, NPC library (AID 1117326; in the data active = nuclear beta-catenin stimulation mostly above about 4.2%, no sharp cut-off; inactive = mostly below about 10%); conditions: stronger effect = higher value
[7] = tested on: Hepatitis C virus NS3 helicase; experiment: HCV NS3 helicase inhibitors, primary screen, biochemical, fluorescence polarization, LOPAC1280 library (AID 687035; in the data active = inhibition above about 37%); conditions: Purified HCV NS3 helicase, Cy5-dT15 ssDNA binding fluorescence polarization; stronger effect = higher value; concentration not given here
[8] = Cy5 fluorescence quenching or enhancement artefacts, artefact control for HCV NS3 helicase inhibitor project, biochemical, LOPAC1280 (AID 687037); conditions: Cy5-DNA-NS3h complex fluorescence interference counterscreen

Cc1nccn1CC1CCc2c(c3ccccc3n2C)C1=O (stereo not given)
1.9%: nuclear beta-catenin stimulation ([6]; stimulation, at 2 µM)
inactive: fluorescence ratio [1] 0.99 and 1.12 | inhibition [2] 0.4% and -4.09% | inhibition [3] 3.75% and 1.05% | fluorescence ratio [4] 0.97 and 1.02 | z-score [5] -0.188 | nuclear beta-catenin stimulation ([6]; at 10 µM) -0.2%

Cc1cc(C(C)(C)C)c(O)c(C)c1CC1=NCCN1
inactive: inhibition [7] -6% | fluorescence ratio (interference) [8] 0.9 | nuclear beta-catenin stimulation ([6]; at 10 µM) 1.6%
2.7%: nuclear beta-catenin stimulation ([6]; stimulation, at 2 µM)

CC(C)NCC(O)COc1ccc(COCCOC(C)C)cc1 (stereo not given)
inactive: inhibition [7] 2% | fluorescence ratio (interference) [8] 1 | fluorescence ratio [1] 1.04 | inhibition [2] 1.19% | inhibition [3] -0.1% | fluorescence ratio [4] 0.94 | z-score [5] -0.164 | nuclear beta-catenin stimulation ([6]; at 10 µM) 0.8%
1.2%: nuclear beta-catenin stimulation ([6]; stimulation, at 2 µM)

COC(=O)C1=C(C)NC(C)=C(C(=O)OCC(C)C)C1c1ccccc1[N+](=O)[O-] (stereo not given)
inactive: fluorescence ratio [1] 0.95 | inhibition [2] 4.36% | inhibition [3] -0.87% | fluorescence ratio [4] 0.91 | z-score [5] -0.886 | nuclear beta-catenin stimulation ([6]; at 10 µM) 6%
3.3%: nuclear beta-catenin stimulation ([6]; stimulation, at 2 µM)

COc1ccccc1OCC(O)CN1CCN(CC(=O)Nc2c(C)cccc2C)CC1 (stereo not given)
inactive: inhibition [7] -7% | fluorescence ratio (interference) [8] 0.9 | fluorescence ratio [1] 1.02 | inhibition [2] -3.56% | inhibition [3] -4.72% | fluorescence ratio [4] 0.9 | z-score [5] 0.514 | nuclear beta-catenin stimulation ([6]; at 10 µM) 2.5%
1.4%: nuclear beta-catenin stimulation ([6]; stimulation, at 2 µM)

O=c1c(-c2ccc(O)cc2)coc2cc(O)cc(O)c12
inactive: inhibition [7] -1% | fluorescence ratio (interference) [8] 1 | nuclear beta-catenin stimulation ([6]; at 10 µM) 8.6%
-1.1%: nuclear beta-catenin stimulation ([6]; stimulation, at 2 µM)

COc1cc2nc(N3CCN(C(=O)C4CCCO4)CC3)nc(N)c2cc1OC (stereo not given)
1.4%: nuclear beta-catenin stimulation ([6]; stimulation, at 2 µM)
inactive: inhibition [7] -3% | fluorescence ratio (interference) [8] 1 | fluorescence ratio [1] 0.99 and 1.03 | inhibition [2] 0.4% and -6.82% | inhibition [3] -3.18% and 1.05% | fluorescence ratio [4] 0.95 and 1.02 | z-score [5] -0.533 | nuclear beta-catenin stimulation ([6]; at 10 µM) 0.8%

CN(C)CCC(c1ccccc1)c1ccccn1 (stereo not given)
1.1%: nuclear beta-catenin stimulation ([6]; stimulation, at 2 µM)
inactive: inhibition [7] -1% | fluorescence ratio (interference) [8] 0.9 | nuclear beta-catenin stimulation ([6]; at 10 µM) 0.4%

CC(C)(Oc1ccc(CCNC(=O)c2ccc(Cl)cc2)cc1)C(=O)O
5.1%: nuclear beta-catenin stimulation ([6]; stimulation, at 2 µM)
inactive: inhibition [7] -2% | fluorescence ratio (interference) [8] 1.1 | nuclear beta-catenin stimulation ([6]; at 10 µM) 6.1%

CN1CCN(CCCN2c3ccccc3Sc3ccc(Cl)cc32)CC1
0.2%: nuclear beta-catenin stimulation ([6]; stimulation, at 2 µM)
inactive: inhibition [7] -3% | fluorescence ratio (interference) [8] 1 | inhibition [2] -1.19% | inhibition [3] 9.14% | z-score [5] 0.742 | nuclear beta-catenin stimulation ([6]; at 10 µM) 19.8%
active: fluorescence ratio [1] 0.78 | fluorescence ratio [4] 0.71

CN1CCC(=C2c3ccccc3CC(=O)c3sccc32)CC1
inactive: inhibition [7] -3% | fluorescence ratio (interference) [8] 1 | fluorescence ratio [1] 0.97 | inhibition [2] -6.33% | inhibition [3] -0.39% | fluorescence ratio [4] 0.93 | z-score [5] -0.206 | nuclear beta-catenin stimulation ([6]; at 10 µM) 1.3%
-1.2%: nuclear beta-catenin stimulation ([6]; stimulation, at 2 µM)

CCCCCCCC/C=C\CCCCCCCC(=O)NCc1ccc(O)c(OC)c1
inactive: inhibition [7] -4% | fluorescence ratio (interference) [8] 1 | nuclear beta-catenin stimulation ([6]; at 10 µM) 0%
-1.2%: nuclear beta-catenin stimulation ([6]; stimulation, at 2 µM)

COc1cc2nc(N3CCN(C(=O)C4COc5ccccc5O4)CC3)nc(N)c2cc1OC (stereo not given)
inactive: inhibition [7] -4% | fluorescence ratio (interference) [8] 1 | fluorescence ratio [1] 1.06 | inhibition [2] -1.36% | inhibition [3] -2% | fluorescence ratio [4] 0.9 | nuclear beta-catenin stimulation ([6]; at 10 µM) 38%
2.3%: nuclear beta-catenin stimulation ([6]; stimulation, at 2 µM)

C[C@]12C[C@H](O)[C@H]3[C@@H](CCC4=CC(=O)CC[C@@]43C)[C@@H]1CC[C@@H]2C(=O)CO
-1.4%: nuclear beta-catenin stimulation ([6]; stimulation, at 2 µM)
inactive: inhibition [7] 0% | fluorescence ratio (interference) [8] 1 | fluorescence ratio [1] 1.01 | inhibition [2] -1.97% | inhibition [3] 1.97% | fluorescence ratio [4] 0.99 | nuclear beta-catenin stimulation ([6]; at 10 µM) 0%

— PubChem BioAssay
